A selection: hits, their analogues and other compounds. The true share with any hit is near 3.4%.
FBW7 activator – FBW7 E3 ligase activators, primary screen, biochemical, AlphaScreen, human; F-box/WD repeat-containing protein 7 (Homo sapiens), Q969H0; AlphaScreen FBW7–phospho-cyclin E peptide binding, activator screen; normalized activity (activation), % at 26.1 µM; 0.13% of 650,000 active; AID 1259310, 2017; in the data active = normalized activity above about 1.9%;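 note: purified mutant Fbw7 with reduced substrate affinity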
Target sequence (Q969H0 whole entry, looked up): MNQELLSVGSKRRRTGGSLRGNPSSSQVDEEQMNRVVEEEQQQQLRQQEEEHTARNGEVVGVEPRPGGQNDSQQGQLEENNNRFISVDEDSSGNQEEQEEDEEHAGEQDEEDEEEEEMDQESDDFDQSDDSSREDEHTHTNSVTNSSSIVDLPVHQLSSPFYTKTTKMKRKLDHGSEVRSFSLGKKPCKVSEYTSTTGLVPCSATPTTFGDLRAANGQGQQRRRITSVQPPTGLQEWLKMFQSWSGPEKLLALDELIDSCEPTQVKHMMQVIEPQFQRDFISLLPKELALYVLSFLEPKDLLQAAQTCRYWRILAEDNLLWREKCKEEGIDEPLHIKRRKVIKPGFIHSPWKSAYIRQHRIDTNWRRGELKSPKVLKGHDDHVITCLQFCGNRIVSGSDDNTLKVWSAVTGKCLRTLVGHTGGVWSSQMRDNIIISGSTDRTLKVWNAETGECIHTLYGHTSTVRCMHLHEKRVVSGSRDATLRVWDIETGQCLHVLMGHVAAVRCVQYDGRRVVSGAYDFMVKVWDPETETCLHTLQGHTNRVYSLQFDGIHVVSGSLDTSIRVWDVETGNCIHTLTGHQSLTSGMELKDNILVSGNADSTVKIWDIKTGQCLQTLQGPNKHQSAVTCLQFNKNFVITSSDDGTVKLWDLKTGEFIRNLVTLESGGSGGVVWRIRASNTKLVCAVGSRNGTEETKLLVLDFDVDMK
TEAD-YAP block – TEAD-YAP interaction inhibition, primary screen, TEAD-YAP interaction inhibitor project, luminescence, HEK-TIYL cells | inhibition, % at 9.12 µM | 1.4% of 640,000 active | TEAD-Gal4/YAP UAS-luciferase luminescence; in the data active = inhibition above about 32%;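 note: 0% = median of test compound wells and 100% = reference inhibitor wells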
MITF inh – MITF inhibitors, primary screen, biochemical, AlphaScreen, human; 0.91% of 650,000 active; AlphaScreen MITF homodimerization, bead proximity signal; AID 1259374, 2018; inhibition, % at 2.6 µM; in the data active = inhibition above about 50%;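 note: 0% = vehicle wells with protein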
GPR151 ag – activators of human GPR151, primary screen, cell-based, PathHunter beta-arrestin, luminescence. G-protein coupled receptor 151 (Homo sapiens), Q8TDV0. PathHunter beta-arrestin GPR151 cells. activation, % at 11.2 µM. 1% of 650,000 active. AID 1508602, 2020; in the data active = activation above about 4.9%;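 note: 0% = median of compound wells and 100% = cells with positive control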
MITF confirm – MITF inhibitors, retest of hits, confirmation, biochemical, AlphaScreen, triplicate; shares compounds with MITF inh; AlphaScreen MITF homodimerization, biotin/His-MITF beads; inhibition, % at 2.6 µM; AID 1259372, 2018; 16% of 4,700 active;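 active = inhibition above a cutoff derived from the DMSO control wells, cut at about 28% in these data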;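 note: 0% = MITF dimer wells with DMSO only; inhibitors lower the bead chemiluminescence by keeping MITF from dimerizing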
AlphaScreen DR – AlphaScreen optical interference compounds, dose response, counter-screen, biochemical, HTS; shares compounds with MITF inh; AlphaScreen optical interference counterscreen, cell-free; IC50, µM; 6% of 480 active; call rule not given here
AS interf ctr – AlphaScreen optical interference compounds, counter-screen for MITF inhibitor project, biochemical, triplicate | shares compounds with MITF inh | LysRS AlphaScreen counterscreen, signal interference | inhibition, % at 2.6 µM | 7.6% of 4,700 active | AID 1259376, 2018;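 active = inhibition above a cutoff derived from the DMSO control wells, cut at about 30% in these data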
The depositor's hits bear a star; nt = no result shown.

SMILES	FBW7 activator	TEAD-YAP block	MITF inh	GPR151 ag	MITF confirm	AS interf ctr	others
COc1cc(CN2CCN(Cc3cccc(C)c3)CC2)cc2c1OCO2	0	1	58*	1	1	-1
OC1(c2ccc3c(c2)OCCO3)CN(c2ccccc2)C2=[N+]1CCCS2 (stereo not given)	0	2	3	0	nt	nt
O=C(CNCCc1ccc(Cl)cc1)NCc1ccc2c(c1)OCO2	1	11	60*	-1	6	21
Cc1nnc(SCc2nc3ccccc3[nH]2)n1C	0	5	74*	0	13	16
COc1ccccc1NC(=S)NCCCn1ccnc1	0	6	79*	1	-1	2
CCC(C)NCCCOc1cccc(Br)c1 (stereo not given)	0	2	80*	0	-7	10
Cc1nn(C)c(C)c1CCC(=O)N1CCN(c2ncccn2)CC1	0	-2	72*	-1	9	14
CCOC(=O)CCCCC(=O)c1c(C)n(C(=O)c2ccc(N3C(=O)CCC3=O)cc2)c(=O)n1C(=O)c1ccc(N2C(=O)CCC2=O)cc1	-1	-8	107*	-1	107*	88*
COC(=O)CSc1nc2ccc(N)cc2s1	0	6	63*	1	-5	14
CCN(CC(=O)Nc1ccc(C(C)=O)cc1)CC(=O)Nc1ccc2c(c1)OCCO2	0	-1	80*	0	9	12
Nc1ccccc1S(=O)(=O)NCCc1ccccc1	0	9	0	0	nt	nt
O=C(CSc1nnc(-c2ccccc2Cl)o1)OCc1ccccc1	0	11	7	-1	nt	nt
O=C1c2cccnc2C(=O)N1c1ccccc1	0	-10	70*	0	-16	18
NC(=S)N/N=C/c1cc(Cl)cc(Cl)c1O	-3	7	37	0	nt	nt
CNC(=O)COc1cc(-c2cn[nH]c2)ccc1NC(=O)C1COc2ccc(OC)cc2C1 (stereo not given)	1	-1	66*	1	52*	20	AlphaScreen DR=>6.5
Cc1cccc(Oc2ccc(N3C(=O)C4CC=CC(C)C4C3=O)cc2)c1 (stereo not given)	0	1	16	1	nt	nt
Cc1cc(N)ccc1NC(=O)CN1CCCC1	0	5	67*	0	6	18
Cc1ccc(-c2csc(NC(=O)c3ccc(S(=O)(=O)N4CCOCC4)cc3)n2)o1	0	28	1	-1	nt	nt
FC(F)(F)c1ccccc1CN1CCN(C2CCCCC2)CC1	0	7	69*	-1	16	18
COc1ccc(-c2cc(N)n(S(=O)(=O)c3cccc([N+](=O)[O-])c3)n2)cc1OC	1	-32	13	-1	nt	nt
COc1ccc(C(=O)C2CCCN(S(=O)(=O)c3c(C)nn(C)c3Cl)C2)c(C)c1 (stereo not given)	0	8	17	1	nt	nt
COc1cccc(CN2CCC(C(=O)N3CCN(c4ccccc4F)CC3)CC2)c1OC	0	1	52*	-1	8	11
CCOC(=O)c1ccc(OCC2c3cc(OC)c(OC)cc3CCN2C(=O)c2ccc(OCC)c(OCC)c2)cc1 (stereo not given)	0	4	-4	0	nt	nt
Clc1ccccc1CN1CCN(CC2CC=CCC2)CC1 (stereo not given)	0	0	60*	-1	6	-5
Cc1cccc(N2CCN(C(=O)c3ccc(N4CCCC4=O)cc3)CC2C)c1 (stereo not given)	0	-2	-2	0	nt	nt
SMILES	FBW7 activator	TEAD-YAP block	MITF inh	GPR151 ag	MITF confirm	AS interf ctr	others
COc1ccc(/C=C(/C#N)c2cccc([N+](=O)[O-])c2)c(OC)c1	0	8	15	-1	nt	nt
CN(c1ccc(C(=O)NCc2ccccn2)cc1)S(=O)(=O)c1ccc(Cl)cc1	0	13	58*	1	-14	-3
CCN(C(=O)c1cnc2n(c1=O)CCS2)c1ccccc1	0	-8	51*	3	7	9
Cc1ccc(C(=O)Nc2ccccc2NC(=O)c2ccc(C)o2)o1	0	5	-2	0	nt	nt
CCOc1ccccc1NC(=O)CCc1nnc2ccc(N3CCCCC3)nn12	0	6	12	-2	nt	nt
C1=CC2CC1CC2CN1CCN(CCCc2ccccc2)CC1 (stereo not given)	0	7	70*	-3	8	16
c1csc(CNc2ccc(-c3nc4ccccc4s3)cc2)c1	0	86*	1	-6	nt	nt
COCCN1C(=O)C(O)=C(C(C)=O)C1c1ccc(Br)cc1 (stereo not given)	0	3	2	2	nt	nt
Cc1ccc(C(=O)COC(=O)c2cc(-c3ccc(C)c(C)c3)nc3ccc(C)cc23)cc1	0	7	1	0	nt	nt
COc1cc(CN2CCN(Cc3ccccc3Cl)CC2)c([N+](=O)[O-])cc1OC	0	6	82*	1	6	13
COc1cccc(C(=O)N2CCN(Cc3ccccc3Br)CC2)c1	0	-5	65*	1	7	16
O=C(Nc1ccc(F)c(F)c1)c1ccc2c(=O)n(CCc3ccccc3)c(=O)[nH]c2c1	0	3	11	0	nt	nt
COc1ccccc1Cc1nc2ccccc2nc1SCC(=O)Nc1ccc(OC)c(OC)c1	0	-26	73*	4	4	-6
C/C(CC(=O)Nc1ccccc1)=N\NC(=O)CC#N	-1	-9	57*	2	61*	35*
N#CC(C#N)=C1C=C(c2ccc(O)cc2)Oc2ccccc21	0	9	-7	0	nt	nt
CCOC(=O)c1sc2nc(SCC(=O)N(C)Cc3ccccc3)n(Cc3ccccc3OC)c(=O)c2c1C	0	-6	14	-1	nt	nt
COc1cc(C(=O)COC(=O)Cc2ccsc2)cc(OC)c1OC	0	8	-8	0	nt	nt
CCOC(=O)c1c(N)nn2c3ccccc3n(C)c12	0	-24	64*	1	11	18
c1ccc(OCc2nc3ccccc3n2CC2CCN(Cc3ccccn3)CC2)cc1	-1	5	90*	0	15	23
O=C(COc1ccc(F)cc1F)Nc1ccc(F)cc1	0	-43	9	-2	nt	nt
COC(=O)c1ccccc1OCCCCN1CC(C)OC(C)C1 (stereo not given)	0	1	63*	0	1	14
COc1ccc(CC(=O)NCc2nnc(SCC(=O)N3CCc4ccccc43)n2-c2ccccc2OC)cc1	0	0	4	2	nt	nt

From PubChem
